Calls of active or inactive are those of the source. The calls were made as follows: active = hit-call score of the fitted dose curve at least 0.9, where 1 is the maximum; inactive = score below 0.9.
Columns and labels:
[1] = ATG_NFI_CIS: Attagene CIS-FACTORIAL HepG2 Assay for human Nuclear Factor I (NFI) (AID 2282989); conditions: HepG2 cis-regulatory reporter, NFI response element transcription; actives raise or lower the signal
How it was run: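 Transient MRTU transfection of HepG2 → 24 h chemical dosing → total RNA, oligo(dT) RT → PCR, 6-FAM primer extension, HpaI cut → capillary electrophoresis. Endpoint fitted bidirectionally relative to DMSO.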

[2] = molecular target: Myc proto-oncogene protein (Homo sapiens) (UniProt P01106); assay: ATG_Myc_CIS: Attagene CIS-FACTORIAL HepG2 Assay for human Myelocytomatosis (Myc) Proto-Oncogene Transcription Factor (AID 2282990); conditions: HepG2, Attagene cis-reporter transcription factor activity; actives raise or lower the signal
How it was run: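 After 24 h chemical treatment of HepG2 cells carrying multiplexed cis-regulated reporter constructs, reporter transcripts quantified by RT-PCR and capillary electrophoresis of fluorescent fragments. Gain or loss fitted against DMSO baseline.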

[3] = ATG_NF_kB_CIS: Attagene CIS-FACTORIAL HepG2 Assay for human Nuclear Factor Kappa B (NF-kB) (AID 2282991); conditions: HepG2 Attagene cis-factorial NF-kB reporter mRNA; actives raise or lower the signal
How it was run: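 DMSO served as negative control and baseline for bidirectional curve fitting. Transiently transfected HepG2 cells were dosed for 24 h, then reporter transcripts were measured by RT-PCR with capillary electrophoresis detection.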

[4] = ATG_NRF2_ARE_CIS: Attagene CIS-FACTORIAL HepG2 Assay for human Nuclear Factor Erythroid 2 Related Factor 2 (NFR2) response to Antioxidant Response Elements (ARE) (AID 2282992); conditions: HepG2 Attagene ARE/NRF2 reporter, transcription factor activity; actives raise or lower the signal;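 as to AC50: reporter mRNA level measured by RT-PCR and capillary electrophoresis fluorescence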
How it was run: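 Using transiently transfected HepG2 cells exposed for 24 h, reporter mRNA levels were determined by RT-PCR with fluorescent primer extension and capillary electrophoresis, analysed for gain or loss of signal against DMSO.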

[5] = ATG_Oct_MLP_CIS: Attagene CIS-FACTORIAL HepG2 Assay for human Octamer-Binding Transcription Factor (Oct) (AID 2282993); conditions: HepG2 Attagene cis-factorial Oct reporter, mRNA; actives raise or lower the signal
How it was run: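 Transient MRTU transfection of HepG2 → 24 h compound treatment → RNA isolation, reverse transcription, PCR → 6-FAM primer extension, HpaI digest → capillary electrophoresis. Activity fitted both directions against DMSO.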

[6] = molecular target: Cellular tumor antigen p53 (Homo sapiens) (UniProt P04637); assay: ATG_p53_CIS: Attagene CIS-FACTORIAL HepG2 Assay for human p53 Transcription Factor (AID 2282994); conditions: HepG2 p53 cis-element reporter, Attagene mRNA; actives raise or lower the signal
How it was run: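 In HepG2 cells, reporter transcription units under cis-regulatory promoters were transiently introduced. Following 24 h treatment, RNA was processed to labelled, digested cDNA fragments read by capillary electrophoresis; fitting was bidirectional versus DMSO.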

Sequence of Myc proto-oncogene protein (Homo sapiens) (P01106 whole entry, looked up, the tested form may be a part): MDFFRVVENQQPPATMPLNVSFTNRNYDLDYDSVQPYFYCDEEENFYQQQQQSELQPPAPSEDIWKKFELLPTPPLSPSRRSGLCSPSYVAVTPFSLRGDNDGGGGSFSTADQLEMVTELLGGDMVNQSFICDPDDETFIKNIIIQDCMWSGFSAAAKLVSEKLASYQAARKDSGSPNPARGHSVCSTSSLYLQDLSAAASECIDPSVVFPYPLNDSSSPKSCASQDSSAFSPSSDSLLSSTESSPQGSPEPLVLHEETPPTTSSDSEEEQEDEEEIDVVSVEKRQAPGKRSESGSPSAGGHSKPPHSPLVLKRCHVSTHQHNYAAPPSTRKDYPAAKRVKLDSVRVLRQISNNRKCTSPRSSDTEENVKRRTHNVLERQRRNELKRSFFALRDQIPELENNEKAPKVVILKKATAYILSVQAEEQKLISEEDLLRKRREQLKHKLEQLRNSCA
Sequence of Cellular tumor antigen p53 (Homo sapiens) (P04637 whole entry, looked up, the tested form may be a part): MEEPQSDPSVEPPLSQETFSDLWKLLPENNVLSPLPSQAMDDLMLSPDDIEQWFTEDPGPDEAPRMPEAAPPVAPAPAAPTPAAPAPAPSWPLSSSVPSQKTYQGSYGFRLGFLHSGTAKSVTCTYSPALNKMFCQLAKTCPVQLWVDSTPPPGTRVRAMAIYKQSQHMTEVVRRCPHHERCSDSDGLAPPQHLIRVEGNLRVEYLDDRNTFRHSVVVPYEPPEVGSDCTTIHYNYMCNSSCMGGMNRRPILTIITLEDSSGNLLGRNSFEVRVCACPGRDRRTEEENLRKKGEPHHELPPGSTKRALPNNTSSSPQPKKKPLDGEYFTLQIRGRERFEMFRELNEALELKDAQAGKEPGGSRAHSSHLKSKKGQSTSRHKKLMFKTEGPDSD

Row | Compound | outcome [1] | outcome [2] | outcome [3] | AC50 [4] | outcome [5] | outcome [6] | AC50 [2] | outcome [4] | AC50 [5] | AC50 [1] | AC50 [3] | AC50 [6]
1 | CCCCCCCCCCOS(=O)(=O)O | inactive | inactive | inactive | 99.5 µM (active) | inactive | inactive | – | – | – | – | – | –
2 | Cc1ccc([N+](=O)[O-])cc1S(=O)(=O)O | inactive | – | inactive | – | inactive | inactive | 165 µM (active) | inactive | – | – | – | –
3 | Nc1ccc(N=Nc2ccccc2)c(N)n1 | inactive | inactive | inactive | 15.3 µM (active) | – | inactive | – | – | 69.7 µM (active) | – | – | –
4 | CC(C)(C)c1ccc(OC(=O)c2ccccc2O)cc1 | inactive | inactive | inactive | – | inactive | inactive | – | inactive | – | – | – | –
5 | CC(=O)CC(N)=O | inactive | inactive | inactive | – | inactive | inactive | – | inactive | – | – | – | –
6 | O=P(O)(O)Oc1ccccc1 | inactive | inactive | inactive | – | inactive | inactive | – | inactive | – | – | – | –
7 | O=C(Nc1cccc(C(F)(F)F)c1)c1cc(Br)cc(Br)c1O | – | – | – | 0.851 µM (active) | – | – | 166 µM (active) | – | 2.95 µM (active) | 100 µM (active) | 169 µM (active) | 147 µM (active)
8 | CC(C)(C)C(=O)C=Cc1ccc(Cl)cc1 | – | inactive | inactive | – | – | – | – | inactive | 26.3 µM (active) | 48.8 µM (active) | – | 59 µM (active)
9 | OCCCS | inactive | inactive | inactive | – | inactive | inactive | – | inactive | – | – | – | –
10 | CN(C)c1ccc(N=Nc2ccccc2C(=O)O)cc1 | inactive | inactive | inactive | 4.76 µM (active) | – | – | – | – | 23.3 µM (active) | – | – | 66.4 µM (active)
11 | CC/C=C\CCOC(=O)CCCCC | inactive | inactive | inactive | – | inactive | inactive | – | inactive | – | – | – | –
12 | Cc1ccccc1C | inactive | inactive | inactive | – | inactive | inactive | – | inactive | – | – | – | –
13 | O=[N+]([O-])c1ccc(CO)cc1 | inactive | inactive | inactive | – | inactive | inactive | – | inactive | – | – | – | –
14 | NC(=O)NNC(N)=O | inactive | inactive | inactive | – | inactive | inactive | – | inactive | – | – | – | –
15 | CCCCCCCCCCC=CC#N | inactive | inactive | inactive | 114 µM (active) | inactive | inactive | – | – | – | – | – | –
16 | CCOCC(=O)O | inactive | inactive | inactive | – | inactive | inactive | – | inactive | – | – | – | –
17 | CCc1ccc2c(c1)C(=O)c1ccccc1C2=O | inactive | inactive | inactive | 14.5 µM (active) | inactive | inactive | – | – | – | – | – | –
18 | CC(=O)Nc1nnc(S(N)(=O)=O)s1 | inactive | inactive | inactive | – | inactive | inactive | – | inactive | – | – | – | –
19 | Cc1oncc1C(=O)Nc1ccc(C(F)(F)F)cc1 | inactive | inactive | inactive | 100 µM (active) | inactive | inactive | – | – | – | – | – | –

Row | Compound | outcome [1] | outcome [2] | outcome [3] | AC50 [4] | outcome [5] | outcome [6] | AC50 [2] | outcome [4] | AC50 [5] | AC50 [1] | AC50 [3] | AC50 [6]
20 | COC(=O)c1ccc2cc(C(=O)OC)ccc2c1 | inactive | inactive | inactive | – | inactive | inactive | – | inactive | – | – | – | –
21 | CCC(CO)CO | inactive | inactive | inactive | – | inactive | inactive | – | inactive | – | – | – | –
22 | CC1(C)[C@H]2CC[C@]1(C)C(=O)C2 | inactive | inactive | inactive | – | inactive | inactive | – | inactive | – | – | – | –
23 | CCCCCCOc1cc(C)c(O)c(C)c1C | inactive | inactive | – | 7.78 µM (active) | inactive | inactive | – | – | – | – | 16.5 µM (active) | –
24 | N#CCc1ccc(Cl)cc1Cl | inactive | inactive | inactive | – | inactive | inactive | – | inactive | – | – | – | –
25 | O=[N+]([O-])C1(Br)COCOC1 | inactive | inactive | – | – | inactive | – | – | inactive | – | – | 51.7 µM (active) | 53.8 µM (active)
26 | COC(F)(F)C(F)(C(F)(F)F)C(F)(F)F | inactive | inactive | inactive | – | inactive | inactive | – | inactive | – | – | – | –
27 | Cc1cc(C)c(C)cc1C | inactive | inactive | inactive | – | inactive | inactive | – | inactive | – | – | – | –
28 | Cn1c([N+](=O)[O-])cnc1COC(N)=O | inactive | inactive | inactive | – | inactive | inactive | – | inactive | – | – | – | –
29 | CCCC(=O)OCc1ccccc1 | inactive | inactive | inactive | – | inactive | inactive | – | inactive | – | – | – | –
30 | Cc1cc(=O)n(-c2ccccc2)n1C | inactive | inactive | inactive | – | inactive | inactive | – | inactive | – | – | – | –
31 | CN(C)c1ccc(C(=N)c2ccc(N(C)C)cc2)cc1 | – | inactive | inactive | – | – | – | – | inactive | 0.143 µM (active) | 0.162 µM (active) | – | 29.4 µM (active)
32 | O=S(=O)(O)c1cc(S(=O)(=O)O)c2ccc3c(S(=O)(=O)O)cc(S(=O)(=O)O)c4ccc1c2c43 | inactive | inactive | inactive | – | inactive | inactive | – | inactive | – | – | – | –
33 | CCOC(=O)CC(C(C)=O)C(C)=O | inactive | inactive | inactive | – | inactive | inactive | – | inactive | – | – | – | –
34 | OC1CCCCCCCCCCC1 | inactive | inactive | inactive | – | inactive | inactive | – | inactive | – | – | – | –
35 | CC(C)COC(=O)C=Cc1ccccc1 | inactive | inactive | inactive | 18.4 µM (active) | inactive | inactive | – | – | – | – | – | –
36 | Cc1ccc2c(c1)C(=O)c1ccccc1C2=O | inactive | inactive | – | 10.5 µM (active) | inactive | inactive | – | – | – | – | 6.48 µM (active) | –
37 | CC(C)(C)c1n[nH]c(=O)n(N)c1=O | inactive | inactive | inactive | – | inactive | inactive | – | inactive | – | – | – | –
38 | C=C(C)CCO | inactive | inactive | inactive | – | inactive | inactive | – | inactive | – | – | – | –

Row | Compound | outcome [1] | outcome [2] | outcome [3] | AC50 [4] | outcome [5] | outcome [6] | AC50 [2] | outcome [4] | AC50 [5] | AC50 [1] | AC50 [3] | AC50 [6]
39 | [Cl][Nd]([Cl])[Cl] | inactive | inactive | inactive | – | inactive | inactive | – | inactive | – | – | – | –
40 | Cn1c(=O)[nH]c2ncn(C)c2c1=O | inactive | inactive | inactive | – | inactive | inactive | – | inactive | – | – | – | –
41 | COc1cc(C)ccc1C(C)C | inactive | inactive | inactive | – | inactive | inactive | – | inactive | – | – | – | –
42 | CC(=O)C=CC1C(C)=CCC(C)C1(C)C (stereo unspecified) | inactive | inactive | inactive | 27.8 µM (active) | inactive | inactive | – | – | – | – | – | –
43 | [Cl][Bi]([Cl])([c]1ccccc1)([c]1ccccc1)[c]1ccccc1 | inactive | inactive | – | 0.999 µM (active) | inactive | – | – | – | – | – | 0.463 µM (active) | 6.07 µM (active)
44 | CC(=O)OCCC1CCCCC1 | inactive | inactive | inactive | – | inactive | inactive | – | inactive | – | – | – | –
45 | COC(=O)/C=C/C(C)=C\C=C\C(C)=C\C=C\C=C(C)\C=C\C=C(C)\C=C\C(=O)O | inactive | inactive | inactive | 67.9 µM (active) | inactive | inactive | – | – | – | – | – | –
46 | O=C(C(Cl)Cl)N1CCOC12CCCCC2 | inactive | – | inactive | 7.52 µM (active) | inactive | inactive | 8.87 µM (active) | – | – | – | – | –
47 | CO[Si](CCC1CCC2OC2C1)(OC)OC (stereo unspecified) | inactive | inactive | inactive | – | inactive | inactive | – | inactive | – | – | – | –
48 | CCC(CC)C(=O)O | inactive | inactive | inactive | – | inactive | inactive | – | inactive | – | – | – | –
49 | CCOC(F)(F)C(F)(F)C(F)(F)C(F)(F)F | inactive | inactive | inactive | – | inactive | inactive | – | inactive | – | – | – | –
50 | CC(C)C1=CC2=CC[C@@H]3[C@](C)(CCC[C@@]3(C)C(=O)O)[C@H]2CC1 | inactive | inactive | – | 19.8 µM (active) | inactive | inactive | – | – | – | – | 157 µM (active) | –
51 | NCCCN1CCN(CCCN)CC1 | inactive | inactive | inactive | 81.2 µM (active) | inactive | inactive | – | – | – | – | – | –
52 | OC1OCCOC1O (stereo unspecified) | inactive | inactive | inactive | – | inactive | inactive | – | inactive | – | – | – | –
53 | C=C(C)C(=O)OCC(C)C | inactive | inactive | inactive | – | inactive | inactive | – | inactive | – | – | – | –
54 | CCC(C)C=O (stereo unspecified) | inactive | inactive | inactive | – | inactive | inactive | – | inactive | – | – | – | –
55 | O=c1cc[nH]c(=S)[nH]1 | inactive | inactive | inactive | – | inactive | inactive | – | inactive | – | – | – | –
56 | CCc1c(C(=O)O)c(=O)cnn1-c1ccc(Cl)cc1 | inactive | inactive | inactive | – | inactive | inactive | – | inactive | – | – | – | –

Source: PubChem BioAssay (EPA / NIEHS)
